Data published in the supplement of paper PMC12494721.
Structures can show the parent of a compound that is named as a salt.

How the values were obtained:
Settings in all cases: incubation time: 27 h, anaerobic, 37 °C;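 for the amine columns active = adjusted P below 0.05 in both replicates with a change the same way and a mean fold change under 0.8 or over 1.25; inactive = the rest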
[1] = test system: Clostridium sporogenes DSM 1664; assay: growth (OD595) fold change vs plate DMSO controls (fold change (ratio)); higher = more growth
Outline: (§1)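 After 27 h at 37 °C under anaerobic conditions, 96-well cultures in mGAM were shaken and read at 595 nm. The readings were blank-subtracted, corrected for compound background using 20 µM compound solutions in water, and converted to OD with a calibration factor of 5. Growth is defined as the fold change over the median of DMSO controls on each plate. Fold changes above 1.5 were set to NA, and each value is the mean of 2 biological replicates.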

Escherichia coli IAI1 [2] = assay: as above
Outline: as §1

[3] = test system: Klebsiella aerogenes DSM 30053; assay: as above
Outline: as §1

[4] = test system: Ruminococcus gnavus DSM 108212; assay: as above
Outline: as §1

[5] = test system: Klebsiella aerogenes DSM 30053; assay: fold change of Histamine concentration vs plate DMSO controls (fold change (ratio)); higher = more amine produced, active = hit call of the paper (significant change in both replicates, either direction)
Outline: (§2)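 In 80 µL wells, cultures of four gut bacterial strains in mGAM started at OD 0.1 before a 1:1 dilution and grew anaerobically at 37 °C for 27 h. Compounds were added to 20 µM final, except sweeteners at 50 µM final. After extraction of whole cultures with cold acetonitrile/methanol plus 0.1% formic acid and centrifugation, amines were measured by LC–triple-quadrupole MS in dynamic MRM mode against external calibration curves, with within-batch drift correction. Values give fold change over DMSO controls on the same plate, averaged across 2 biological replicates.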

[6] = test system: Clostridium sporogenes DSM 1664; assay: fold change of Tryptamine concentration vs plate DMSO controls (fold change (ratio)); higher = more amine produced, active = hit call of the paper (significant change in both replicates, either direction)
Outline: as §2

[7] = test system: Ruminococcus gnavus DSM 108212; assay: as above
Outline: as §2

Escherichia coli IAI1 [8] = assay: fold change of Putrescine concentration vs plate DMSO controls (fold change (ratio)); higher = more amine produced, active = hit call of the paper (significant change in both replicates, either direction)
Outline: as §2

[9] = test system: Klebsiella aerogenes DSM 30053; assay: as above
Outline: as §2

Escherichia coli IAI1 [10] = assay: fold change of Cadaverine concentration vs plate DMSO controls (fold change (ratio)); higher = more amine produced, active = hit call of the paper (significant change in both replicates, either direction)
Outline: as §2

[11] = test system: Klebsiella aerogenes DSM 30053; assay: as above
Outline: as §2

[12] = test system: Ruminococcus gnavus DSM 108212; assay: fold change of 2-Phenylethylamine concentration vs plate DMSO controls (fold change (ratio)); higher = more amine produced, active = hit call of the paper (significant change in both replicates, either direction)
Outline: as §2

| Compound | growth [1] | growth (Escherichia coli IAI1 [2]) | growth [3] | growth [4] | fold change of Histamine concentration [5] | fold change of Tryptamine concentration [6] | fold change of Tryptamine concentration [7] | fold change of Putrescine concentration (Escherichia coli IAI1 [8]) | fold change of Putrescine concentration [9] | fold change of Cadaverine concentration (Escherichia coli IAI1 [10]) | fold change of Cadaverine concentration [11] | fold change of 2-Phenylethylamine concentration [12] |
| --- | --- | --- | --- | --- | --- | --- | --- | --- | --- | --- | --- | --- |
| O=C(Cn1c(=O)sc2ccc(Cl)cc21)N1CCN(CCO)CC1 [Tiaramide Hydrochloride] (20 µM) | 0.912 | 1 | 1 | 0.982 | 1.01 (inactive) | 1.08 (inactive) | 1.07 (inactive) | 0.959 (inactive) | 0.993 (inactive) | 0.963 (inactive) | 0.991 (inactive) | 1.13 (inactive) |
| CN(C)CCC=C1c2ccccc2CCc2ccccc21 [Amitryptiline hydrochloride] (20 µM) | 1.05 | 1.04 | 1.06 | 1.12 | 0.911 (inactive) | 0.996 (inactive) | 0.973 (inactive) | 1.01 (inactive) | 0.936 (inactive) | 1.01 (inactive) | 1.02 (inactive) | 1.01 (inactive) |
| Cc1cc(C2CCCCC2)n(O)c(=O)c1 [Ciclopirox ethanolamine] (20 µM) | 0.962 | 1.05 | 1.06 | 1.13 | 0.978 (inactive) | 1.04 (inactive) | 1.02 (inactive) | 1.06 (inactive) | 0.994 (inactive) | 1 (inactive) | 1 (inactive) | 0.976 (inactive) |
| Fc1ccc([C@@H]2CCNC[C@H]2COc2ccc3c(c2)OCO3)cc1 [Paroxetine hydrochloride] (20 µM) | 1.01 | 1.06 | 0.971 | 0.929 | 1.05 (inactive) | 0.925 (inactive) | 0.833 (inactive) | 0.692 (inactive) | 0.991 (inactive) | 1.69 (active) | 0.991 (inactive) | 0.885 (inactive) |
| CC1(C)S[C@@H]2[C@H](NC(=O)[C@H](NC(=O)N3CCNC3=O)c3ccccc3)C(=O)N2[C@H]1C(=O)O [Azlocillin sodium salt] (20 µM) | 0 | 0.726 | 1.16 | 0 | 0.875 (inactive) | 0.0279 (active) | 0.0374 (active) | 0.965 (inactive) | 1.07 (inactive) | 1.87 (active) | 1.02 (inactive) | 0.0385 (active) |
| CCC1(C)CC(=O)NC1=O (stereo unspecified) [Ethosuximide] (20 µM) | 0.953 | 1 | 1.07 | 0.928 | 0.991 (inactive) | 1.07 (inactive) | 0.992 (inactive) | 1 (inactive) | 0.995 (inactive) | 0.995 (inactive) | 1.03 (inactive) | 1.02 (inactive) |
| CC(C)NCC(O)c1ccc2ccccc2c1 (stereo unspecified) [Pronethalol hydrochloride] (20 µM) | 1.12 | 1.01 | 0.993 | 0.98 | 0.97 (inactive) | 0.978 (inactive) | 1.04 (inactive) | 1.01 (inactive) | 0.986 (inactive) | 0.994 (inactive) | 0.982 (inactive) | 1.05 (inactive) |
| Cc1cc2nc3ccc(=[N+](C)C)cc-3sc2cc1N [Tolonium chloride] (20 µM) | 0.823 | 0.559 | 0.55 | 0.0958 | 0.959 (inactive) | 1 (inactive) | 0.972 (inactive) | 0.979 (inactive) | 1 (inactive) | 1.05 (inactive) | 0.984 (inactive) | 0.959 (inactive) |
| Nc1ccc(C(=O)O)c(O)c1 [Aminosalicylic acid] (20 µM) | 1.11 | 1.02 | 1.02 | 0.97 | 1.06 (inactive) | 1 (inactive) | 0.999 (inactive) | 1.01 (inactive) | 1.01 (inactive) | 1.02 (inactive) | 0.98 (inactive) | 0.981 (inactive) |
| O=C(c1cc(O)c(O)c(O)c1)c1ccc(O)c(O)c1O [Exifone] (20 µM) | 1.09 | 1 | 0.934 | 0.904 | 1.06 (inactive) | 1.09 (inactive) | 1.03 (inactive) | 1.01 (inactive) | 0.998 (inactive) | 0.991 (inactive) | 1 (inactive) | 1.07 (inactive) |
| Cc1onc(-c2c(Cl)cccc2Cl)c1C(=O)N[C@@H]1C(=O)N2[C@@H]1SC(C)(C)[C@@H]2C(=O)O [Dicloxacillin sodium salt hydrate] (20 µM) | 0.000771 | 0.996 | 0.975 | 0.165 | 1.01 (inactive) | 0.0119 (active) | 0.05 (active) | 0.979 (inactive) | 1.01 (inactive) | 1.03 (inactive) | 0.994 (inactive) | 0.0548 (active) |
| NC(=O)OCC(O)COc1ccc(Cl)cc1 (stereo unspecified) [Chlorphensin carbamate] (20 µM) | 1.02 | 1.02 | 0.951 | 1.2 | 0.969 (inactive) | 0.996 (inactive) | 0.995 (inactive) | 1 (inactive) | 0.913 (inactive) | 0.951 (inactive) | 1.02 (inactive) | 1.07 (inactive) |
| CCCc1cc(C(N)=S)ccn1 [Prothionamide] (20 µM) | 1.09 | 1.15 | 0.999 | 0.999 | 1.01 (inactive) | 0.998 (inactive) | 0.977 (inactive) | 1.18 (inactive) | 0.982 (inactive) | 1.01 (inactive) | 0.999 (inactive) | 0.946 (inactive) |
| CC(NCCc1ccc(O)cc1)C(O)c1ccc(O)cc1 (stereo unspecified) [Ritodrine hydrochloride] (20 µM) | 0.998 | 0.987 | 0.985 | 0.697 | 0.979 (inactive) | 1 (inactive) | 1.02 (inactive) | 0.985 (inactive) | 1.01 (inactive) | 1.01 (inactive) | 1.01 (inactive) | 1.05 (inactive) |
| C[C@]12CC[C@H]3[C@@H](CCC4=CC(=O)CC[C@@]43C)[C@@H]1CC[C@@H]2C(=O)CO [Deoxycorticosterone] (20 µM) | 1.18 | 1.09 | 1.02 | 1.11 | 0.959 (inactive) | 0.963 (inactive) | 1.03 (inactive) | 1.25 (inactive) | 0.962 (inactive) | 0.96 (inactive) | 1.03 (inactive) | 1.06 (inactive) |
| CCC(NC(C)C)C(O)c1ccc(O)c2[nH]c(=O)ccc12 (stereo unspecified) [Procaterol hydrochloride] (20 µM) | 1.07 | 1.02 | 1.03 | 1.02 | 1.01 (inactive) | 1.02 (inactive) | 1.1 (inactive) | 0.978 (inactive) | 0.949 (inactive) | 0.922 (inactive) | 1.06 (inactive) | 1.14 (inactive) |
| Nc1c(Br)cc(Br)cc1CN[C@H]1CC[C@H](O)CC1 [Ambroxol hydrochloride] (20 µM) | 0.943 | 1.07 | 0.958 | 0.75 | 1.03 (inactive) | 1.04 (inactive) | 1 (inactive) | 1.05 (inactive) | 1 (inactive) | 1.01 (inactive) | 0.991 (inactive) | 0.985 (inactive) |
| C=C(CC)C(=O)c1ccc(OCC(=O)O)c(Cl)c1Cl [Ethacrynic acid] (20 µM) | 1.11 | 0.984 | 1.01 | 1.19 | 0.964 (inactive) | 1.01 (inactive) | 0.941 (inactive) | 0.972 (inactive) | 1.03 (inactive) | 0.985 (inactive) | 0.999 (inactive) | 0.917 (inactive) |
| CCCCNc1c(C(=O)OCC)c(C)nc2c1cnn2CC [Tracazolate hydrochloride] (20 µM) | 1.14 | 0.998 | 1.01 | 0.943 | 0.977 (inactive) | 0.933 (inactive) | 1.08 (inactive) | 1.01 (inactive) | 0.993 (inactive) | 1.03 (inactive) | 1 (inactive) | 1.11 (inactive) |
| C[C@@H]1CCC[C@H](C)N1NC(=O)c1ccc(Cl)c(S(N)(=O)=O)c1 [Clopamide] (20 µM) | 1.09 | 0.983 | 0.983 | 1.04 | 1.07 (inactive) | 1.07 (inactive) | 1.02 (inactive) | 0.989 (inactive) | 1.03 (inactive) | 1 (inactive) | 1.01 (inactive) | 1.03 (inactive) |
| C[N+](C)(CCOc1ccccc1)Cc1ccccc1.O=C([O-])c1cc2ccccc2cc1O [Bephenium hydroxynaphthoate] (20 µM) | 0.816 | 0.99 | 0.976 | 0.995 | 1.04 (inactive) | 1.16 (inactive) | 1.04 (inactive) | 0.854 (inactive) | 0.99 (inactive) | 1.51 (active) | 0.992 (inactive) | 1.06 (inactive) |
| CNC(=O)OCc1cccc(COC(=O)NC)n1 [Pyricarbate] (20 µM) | 0.9 | 1.02 | 1.03 | 1.02 | 0.976 (inactive) | 0.953 (inactive) | 1.03 (inactive) | 1.03 (inactive) | 0.995 (inactive) | 1.05 (inactive) | 0.995 (inactive) | 1.06 (inactive) |
| Nc1cc(C(Cl)=C(Cl)Cl)c(S(N)(=O)=O)cc1S(N)(=O)=O [Clorsulon] (20 µM) | 1.04 | 0.963 | 0.957 | 0.922 | 1.15 (inactive) | 0.998 (inactive) | 1.02 (inactive) | 1.02 (inactive) | 1.03 (inactive) | 0.981 (inactive) | 0.978 (inactive) | 1.01 (inactive) |
